A3G deaminase – blocks human APOBEC3G single-stranded DNA deamination; recombinant A3G, ssDNA deamination FAM/TAMRA fluorescence; inhibition, % at 20 µM; 0.28% of 330,000 active; AID 493012; Q9HC16;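 active means inhibition of at least 40% at 20 µM, with no more than 30% in the related APOBEC3A deaminase screen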;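 further: plate controls were DMSO wells with A3G for no effect and wells lacking A3G enzyme for full effect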
MLLE-PAM2 inh – blocks PAM2 peptide binding to the PABP1 MLLE domain; P11940; GST-MLLE / FITC-PAM2 fluorescence polarization; inhibition, % at 20 µM; 0.36% of 360,000 active; in the data active means inhibition above about 35%, passing the limit was not always enough;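 further: plate controls were DMSO wells with GST-MLLE for no effect and wells lacking GST-MLLE protein for full effect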
Target sequence (P11940 whole entry, looked up, the tested form may be a part): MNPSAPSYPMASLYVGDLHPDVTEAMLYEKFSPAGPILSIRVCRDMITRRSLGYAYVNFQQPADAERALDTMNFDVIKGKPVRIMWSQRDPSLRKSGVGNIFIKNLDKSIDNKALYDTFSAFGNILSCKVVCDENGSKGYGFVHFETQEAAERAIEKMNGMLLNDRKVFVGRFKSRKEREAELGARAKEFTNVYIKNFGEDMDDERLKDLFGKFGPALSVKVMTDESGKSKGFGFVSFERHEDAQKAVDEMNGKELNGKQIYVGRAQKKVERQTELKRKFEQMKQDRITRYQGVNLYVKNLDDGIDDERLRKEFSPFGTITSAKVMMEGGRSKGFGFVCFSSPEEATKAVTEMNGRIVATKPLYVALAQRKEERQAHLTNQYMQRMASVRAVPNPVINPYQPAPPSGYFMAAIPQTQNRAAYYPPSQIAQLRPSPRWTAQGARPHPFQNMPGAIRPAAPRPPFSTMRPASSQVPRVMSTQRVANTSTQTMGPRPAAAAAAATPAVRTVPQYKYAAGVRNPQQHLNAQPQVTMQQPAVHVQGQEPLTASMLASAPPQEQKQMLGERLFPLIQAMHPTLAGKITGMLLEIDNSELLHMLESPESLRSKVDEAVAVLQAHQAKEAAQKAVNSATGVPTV
PHOSPHO1 inh – blocks human PHOSPHO1 phosphatase activity | Q8TCT1 | recombinant PHOSPHO1, absorbance phosphatase assay | inhibition, % at 13.3 µM | 1.1% of 290,000 active; in the data active means inhibition above about 60%
PABP FP inh – blocks human PABP binding to poly(A) RNA; calls only at 35 µM; 1% of 290,000 active; fluorescence polarization; P11940;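 further: calls also rest on retests at 20 µM and on dose response follow-up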
eIF4H FP inh – inhibitors of RNA binding by human eIF4H; inhibition, % at 35 µM; 0.94% of 290,000 active; Q15056; eIF4H fluorescence polarization binding assay;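 further: calls also rest on retests at 20 µM and on dose response follow-up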
A3A deaminase – inhibitors of human APOBEC3A DNA deaminase; recombinant A3A, FAM/TAMRA ssDNA deamination fluorescence; P31941; AID 493011; 0.41% of 330,000 active; inhibition, % at 20 µM;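 active means at least 40% inhibition at 20 µM here, with at most 30% in a related deaminase screen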;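 further: plate controls were A3A with DMSO for no effect and wells lacking A3A enzyme for full effect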
An asterisk follows results filed as active; i = inactive; ? = inconclusive; . = not tested or not shown; + = active, no number. A selection: hits, their analogues and other compounds. The true share with any hit is near 2.6%. Unless noted, how the calls were made is not given here.

SMILES	A3G deaminase	MLLE-PAM2 inh	PHOSPHO1 inh	PABP FP inh	eIF4H FP inh	A3A deaminase
Brc1ccc(-c2ccc(C3Nc4cccc5cccc(c45)N3)o2)cc1	13	.	.	.	.	-3
CC(SC1=Nc2ccccc2C2CC=NN12)C(=O)NC1(C#N)CCCCC1 (stereo unspecified)	7	41*	.	.	.	3
Cc1cc(C)c2c(=O)c(C#N)coc2c1	-5	39*	3	i	-8	1
CSc1ccccc1NC(=O)COC(=O)CCc1ccccc1	4	-3	6	i	-11	5
CCOC(=O)C1=C(C)NC(C)=C(C(=O)OCC)C1c1cccs1	-7	9	-1	i	-1	-4
Clc1ccc(CSc2nnc(CNc3cccc(Cl)c3)o2)cc1	-3	-4	-15	+	63*	-1
CCC(C)C(=O)Nc1nc(C)c(-c2csc(Nc3cc(Cl)ccc3OC)n2)s1 (stereo unspecified)	-9	11	91*	i	-3	0
Cc1ccc(NC(=O)C2CCN(S(=O)(=O)c3ccc4c(c3)CC(C)N4C(=O)C3CCC3)CC2)nc1 (stereo unspecified)	-7	0	75*	i	-8	-5
O=C(NCCc1cccnc1)C1CCC(=O)N(CCc2cccc(F)c2)C1 (stereo unspecified)	0	-2	8	i	-9	3
C=CCn1c(Cc2cccs2)nnc1SCC(=O)c1cccc(Br)c1	-5	-68	68*	i	-5	-1
CCC1(C)Cc2nc3sc(C(=O)O)c(N)c3cc2CO1 (stereo unspecified)	-5	-6	42	+	12*	-2
COc1ccc(CNC(=O)c2sc(=S)n(-c3ccc(OC)cc3)c2N)cc1	6	27	95*	i	0	0
Cc1ccccc1-n1c(-c2ccco2)n[nH]c1=S	37	30	6	i	1	-7
CCC(=O)/C=C1\Sc2ccc(OC)cc2N1CCO	-2	35	-6	i	0	1
CCn1c(SCC(=O)c2cccs2)nnc1-c1cccs1	0	-40	70*	i	8	-1
CCOc1ccc(CCNC(=O)COC(=O)c2cccc(S(=O)(=O)N3CCCC3)c2)cc1OCC	-9	7	.	.	.	2
COc1cc(C)ccc1OCc1cc(C(=O)N2CCN(C)C[C@@H]2c2ccccc2)no1	4	15	36	i	-11	-1
Cc1cc(C(=O)NC(=S)Nc2cccc(NC(=O)C(C)C)c2)ccc1[N+](=O)[O-]	-2	38*	-8	i	-3	-3
COc1ccc(/C=c2\sc3nc(=O)c(C)nn3c2=O)c(OC)c1	-16	-65	7	i	57	-4
O=c1c2ccccc2nc(N/N=C/c2c(O)ccc3ccccc23)n1O	-8	-10	66*	i	14	1
CC(=O)Nc1ccc(C(=O)/C=C/c2ccco2)cc1	4	10	0	+	?	13
O=S(=O)(c1cccs1)N1CCC(CO)(Cc2cccc(F)c2)CC1	-7	12	30	i	0	-2
O=C(NC1(C(F)(F)F)NC(=O)N(Cc2ccco2)C1=O)c1cccnc1 (stereo unspecified)	6	11	18	i	7	-1
CCN(CC)C(=O)CSC(Nc1ccc(F)cc1)=C(C#N)C#N	-7	-102	-3	i	27	-4
Cc1cc(C(=O)CSc2nnc(-c3ccc(OC(F)F)cc3)o2)c(C)n1Cc1cccs1	-2	-118	94*	+	57*	-3
SMILES	A3G deaminase	MLLE-PAM2 inh	PHOSPHO1 inh	PABP FP inh	eIF4H FP inh	A3A deaminase
COc1ccc(OC)c(Nc2nc(-c3sc(NC(=O)CC(C)C)nc3C)cs2)c1	-5	11	65*	i	1	-5
O=C(NCC1CCCN1S(=O)(=O)c1cccs1)C(=O)Nc1ccccc1Cl (stereo unspecified)	-10	-14	.	.	.	-4
O=C(NCc1cnn(-c2ccc(F)cc2)c1)C1CCC(=O)N(C2CC2)C1 (stereo unspecified)	-5	4	61*	i	-4	-5
Cc1ccc(C(=O)NNC(=O)c2ccccc2)cc1S(=O)(=O)N1CCCCC1	-5	10	.	.	.	-2
CCOc1ccccc1NC(=O)CN1C(=O)CSC(C)C1=O (stereo unspecified)	-5	-7	65*	i	-4	-3
Cc1ccc(C2Nc3cccc4cccc(c34)N2)s1	2	12	3	+	103	7

Bioassay records as filed in PubChem BioAssay.
